# According to PubChem BioAssay (NCATS):
# Several values for one entry are separate records, joined by “and”; a condition that tells them apart may be missing. Equal entries are not always repeated. Results filed as inconclusive are left out. Activity calls are given as the source filed them. Unless noted, the call rests on the fitted dose curve; in most records, active means well fitted curve in the direction sought with a large enough effect; inconclusive means small, poorly fitted or top-dose-only effect, or another doubt; inactive means no such curve, though single readings can be large; an effect the other way counts as inactive or inconclusive.
# How the values were obtained:
# [1] = qHTS Assay for Lipid Storage Modulators (AID 1519; calls by dose curve; on activity change, negative = inhibition: on the % scale 0 is the no-effect control and ±100 the full control effect); details: Drosophila S3 cells, BODIPY lipid droplet/cell ratio, laser cytometry, cells loaded with oleic acid
# Outline: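 Cells seeded at 5,000 per well were treated with compounds over a concentration series and loaded with oleic acid (400 uM, as added). Lipid droplet fluorescence (488 nm excitation, 500-530 nm channel) was read by laser-scanning cytometry and normalized to 20 uM Triacsin C.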
# [2] = biological target: Alpha-galactosidase A (Homo sapiens) (UniProt P06280); test: Counterscreen for Glucocerebrosidase Inhibitors: qHTS Assay for Human alpha-Galactosidase at pH 4.5 (AID 992); details: purified enzyme, fluorogenic substrate; series mostly up to 76.9 µM; further: 0% is about no effect
# Outline: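 Each compound is preincubated briefly with 2 nM enzyme before substrate addition (80 uM); plates then sit 20 min at ambient temperature, are quenched with 1M NaOH/1M glycine, and read fluorometrically.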
# [3] = biological target: alpha-glucosidase (Oryza sativa, rice) (UniProt Q653V4); test: Counterscreen for Glucocerebrosidase Inhibitors: qHTS Assay for Rice alpha-Glucosidase at pH 5.0 (AID 997); details: rice alpha-glucosidase enzyme activity; series mostly up to 76.9 µM;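 further: 0% = full activity with enzyme and -100% = basal without enzyme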
# Outline: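 Endpoint fluorogenic assay at pH 5.0: compounds (0.7 nM to 77 uM) titrated against 4 nM rice enzyme and 400 uM 4-MU-alpha-glucoside for 20 min at room temperature; NaOH/glycine stop, read ex 365/em 440 nm, Hill-fitted AC50.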
# [4] = biological target: DNA repair nuclease/redox regulator APEX1 (Homo sapiens) (UniProt P27695); test: qHTS Validation Assay for Inhibitors of the Human Apurinic/apyrimidinic Endonuclease 1 (APE1) (AID 1705;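 further: TAMRA fluorescence gain over two minutes as APE1 cuts a quenched THF abasic duplex; on the % scale 0 is the no-effect control and ±100 the full control effect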); details: purified APE1 endonuclease activity, fluorescence, titration; series mostly up to 57.1 µM
# Outline: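 Endonuclease activity of human APE1 is followed as dequenching when the enzyme incises a tetrahydrofuran abasic site in a short duplex labelled 5'-TAMRA/3'-BHQ-2 (50 nM final), after 15 min enzyme–compound preincubation at room temperature.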
# [5] = biological target: Endonuclease 4 (Escherichia coli (strain K12)) (UniProt P0A6C1); test: Counterscreen for APE1 Inhibitors: qHTS Validation Assay for Inhibitors of Endonuclease IV (AID 1708); further: on the % scale 0 is the no-effect control and ±100 the full control effect; details: E. coli endonuclease IV, DNA cleavage fluorescence; series mostly up to 57.1 µM
# Outline: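 Measured as reaction progress, the fluorescence gain between first and third kinetic reads after adding 50 nM TAMRA/BHQ-2 THF duplex to 2 nM enzyme preincubated 15 min with compound; 2 mM MgCl2, pH 7.5.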
# [6] = qHTS for differential inhibitors of proliferation of Plasmodium falciparum line 7G8 (AID 1815); details: Plasmodium falciparum 7G8 proliferation inhibition; series mostly up to 28.7 µM;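 further: parasite growth measured after three days of incubation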; further: potency means the concentration at half of the fitted maximal effect;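 on activity change, negative = inhibition: plate controls were vehicle wells for no effect and reference inhibitor wells for full effect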
# [7] = Cell Viability - LYMP2-026 (AID 989); details: LYMP2-026 lymphoblastoid cell viability, qHTS; series mostly up to 92.2 µM; further: on the % scale 0 is the no-effect control and ±100 the full control effect; nearly all actives have a fitted effect of over 50% in size
# Outline: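 qHTS cytotoxicity: 2500 cells/well, 5 hr 37 C, compound 24 hr 37 C, CellTiter-Glo 30 min RT, luminescence. Tetraoctylammonium bromide positive control. AC50 via standard Hill fit.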
# [8] = Cell Viability - LYMP1-002 - Assay at 24 hr (AID 993); details: LYMP1-002 lymphoblastoid cells viability; series mostly up to 92.2 µM; further: on the % scale 0 is the no-effect control and ±100 the full control effect
# Outline: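 CellTiter-Glo luminescence (intracellular ATP) after 24 h compound exposure, 37 C, in LYMP1-002 human lymphoblastoid cells; decreased ATP taken as cytotoxicity. AC50 from standard Hill fit of concentration-response curves.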
# [9] = Cell Viability - LYMP1-002 - Assay at 40 hr (AID 994); details: LYMP1-002 lymphoblastoid cell viability; series mostly up to 92.2 µM;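 further: 0% = DMSO only and full inhibition = 92 µM tetraoctylammonium bromide; nearly all actives have a fitted effect of over 60% in size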
# Outline: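 qHTS cytotoxicity; 2500 cells/well, 5 hr 37 C settle, compound 40 hr 37 C. CellTiter-Glo, 30 min RT, luminescence (ATP). Concentration-response, Hill fit → AC50. Pos. ctrl tetraoctylammonium bromide.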
# [10] = Validation of Assay for Modulators of Lamin A Splicing (AID 1459; active means well fitted curve in the direction sought with a large enough effect in the signal ratio; the % refers to the signal ratio;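 further: cells exposed to compound for two days before reading; 0% is about no effect; ratio rise marks activators and ratio drop marks inhibitors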); details: Lamin A splicing dual RFP/GFP fluorescence reporter; series mostly up to 9.22 µM
# Outline: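 Splicing correction is reported by an EGFP-containing lamin A minigene in stably transfected S3 HeLa cells, while DsRed2 controls for viability and nonspecific signal. Cells are exposed to compounds for 48 hrs before the GFP over RFP ratio is taken.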
# [11] = measured here: cell count channel max response
# [12] = measured here: lipid channel max response
# Sequence of Alpha-galactosidase A (Homo sapiens) (P06280 whole entry, looked up): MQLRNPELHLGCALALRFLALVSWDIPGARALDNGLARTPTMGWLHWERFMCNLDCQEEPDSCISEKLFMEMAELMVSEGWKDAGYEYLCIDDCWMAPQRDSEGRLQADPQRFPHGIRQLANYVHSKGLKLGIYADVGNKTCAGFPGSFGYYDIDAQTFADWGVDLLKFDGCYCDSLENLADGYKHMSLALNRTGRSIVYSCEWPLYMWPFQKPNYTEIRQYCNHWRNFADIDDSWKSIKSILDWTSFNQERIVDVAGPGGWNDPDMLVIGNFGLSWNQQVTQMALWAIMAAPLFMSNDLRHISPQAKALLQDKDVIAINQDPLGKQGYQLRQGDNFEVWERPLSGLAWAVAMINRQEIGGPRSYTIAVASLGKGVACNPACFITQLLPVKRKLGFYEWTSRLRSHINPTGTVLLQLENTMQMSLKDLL
# Sequence of DNA repair nuclease/redox regulator APEX1 (Homo sapiens) (P27695 whole entry, looked up): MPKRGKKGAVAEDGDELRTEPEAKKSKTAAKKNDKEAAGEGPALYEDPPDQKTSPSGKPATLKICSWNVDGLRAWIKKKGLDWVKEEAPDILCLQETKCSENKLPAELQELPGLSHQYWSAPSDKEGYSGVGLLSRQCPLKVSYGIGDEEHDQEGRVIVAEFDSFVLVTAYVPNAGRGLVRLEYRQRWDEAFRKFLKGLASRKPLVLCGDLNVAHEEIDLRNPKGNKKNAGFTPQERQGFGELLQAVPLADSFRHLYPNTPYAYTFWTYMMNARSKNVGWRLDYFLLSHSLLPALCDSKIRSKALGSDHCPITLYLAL
structure (smiles),measurement,setting,value
O=c1cc(-c2ccccc2)oc2cc(O)c(O)c(O)c12,"activity change, negative = inhibition",[1]; at 57.5 µM (top of the series),6.99% (inactive)
same,max response,[1]; [11],-15.3%
same,max response,[1]; [12],-4.95%
O=c1cc(-c2ccccc2)oc2cc(O)cc(O)c12,"activity change, negative = inhibition",[1]; at 25.7 µM (top of the series),-11.6% (inactive)
same,"activity change, negative = inhibition",[1]; at 57.5 µM (top of the series),1.96% (inactive) and -20.6% (inactive)
same,max response,[1]; [11],-13.1% and 8.12% and 6.97%
same,max response,[1]; [12],-20.8% and 15.3% and -13.5%
COc1cc(O)c2c(c1)C(=O)c1cc(C)cc(O)c1C2=O,"activity change, negative = inhibition",[1]; at 57.5 µM (top of the series),2.34% (inactive)
same,max response,[1]; [11],7.65%
same,max response,[1]; [12],11.5%
CCCCCCCCCCCC1=C(O)C(=O)C=C(O)C1=O,"activity change, negative = inhibition",[1]; at 57.5 µM (top of the series),11.6% (inactive) and 5.79% (inactive)
same,max response,[1]; [11],14.8% and -11.9%
same,max response,[1]; [12],24.3% and -12.6%
CC(C)OC(=O)C(C)(C)Oc1ccc(C(=O)c2ccc(Cl)cc2)cc1,outcome,[2],inactive
same,outcome,[3],inactive
same,"activity change, negative = inhibition",[1]; at 25.7 µM (top of the series),-4.12% (inactive)
same,max response,[1]; [11],-11.4%
same,max response,[1]; [12],-14.8%
same,outcome,[4],inactive
C[C@@H](O)[C@H]1C(=O)N2C(C(=O)O)=C(S[C@@H]3CN[C@H](C(=O)N(C)C)C3)[C@H](C)[C@H]12,"activity change, negative = inhibition",[1]; at 25.7 µM (top of the series),-1.28% (inactive)
same,max response,[1]; [11],-4.15%
same,max response,[1]; [12],-5.75%
CCN(CC)C(=O)c1ccc(O)c(OC)c1,outcome,[2],inactive
same,outcome,[3],inactive
same,"activity change, negative = inhibition",[1]; at 25.7 µM (top of the series),0.695% (inactive)
same,max response,[1]; [11],14.3%
same,max response,[1]; [12],14.5%
same,outcome,[4],inactive
same,outcome,[5],inactive
same,Potency,[6],inactive
NCCS,outcome,[2],inactive
same,outcome,[3],inactive
same,"activity change, negative = inhibition",[1]; at 57.5 µM (top of the series),0.57% (inactive)
same,max response,[1]; [11],-11.3%
same,max response,[1]; [12],-9.57%
same,outcome,[4],inactive
same,outcome,[5],inactive
same,Potency,[6],inactive
CN(C)CCC(c1ccccc1)c1ccccn1 (stereo unspecified),Potency,[7],inactive
same,Potency,[8],inactive
same,Potency,[9],inactive
same,"activity change, negative = inhibition",[1]; at 57.5 µM (top of the series),5.69% (inactive)
same,max response,[1]; [11],23.2%
same,max response,[1]; [12],33.1%
same,outcome,[4],inactive
same,outcome,[5],inactive
CC(C)[C@H](CO)Nc1nc(Nc2ccc(C(=O)O)c(Cl)c2)c2ncn(C(C)C)c2n1,"activity change, negative = inhibition",[1]; at 57.5 µM (top of the series),6.65% (inactive)
same,max response,[1]; [11],12.5%
same,max response,[1]; [12],19.1%
O=C1NCC2(CCN(CCc3ccccc3)CC2)O1,outcome,[2],inactive
same,outcome,[3],inactive
same,outcome,[10],inactive
same,"activity change, negative = inhibition",[1]; at 25.7 µM (top of the series),-2.42% (inactive)
same,"activity change, negative = inhibition",[1]; at 57.5 µM (top of the series),11.9% (inactive) and -0.152% (inactive)
same,max response,[1]; [11],-3.3% and 25.9% and -24.6%
same,max response,[1]; [12],-4.45% and 48.5% and -24.1%
same,outcome,[4],inactive
same,Potency,[6],inactive
Clc1ccc(Cn2c(CN3CCCC3)nc3ccccc32)cc1,outcome,[2],inactive
same,outcome,[3],inactive
same,outcome,[10],inactive
same,"activity change, negative = inhibition",[1]; at 25.7 µM (top of the series),-4.13% (inactive)
same,max response,[1]; [11],-8.03%
same,max response,[1]; [12],-12.8%
same,outcome,[4],inactive
same,outcome,[5],inactive
same,Potency,[6],7.08 µM (active)
CC(=O)c1ccc(S(=O)(=O)NC(=O)NC2CCCCC2)cc1,Potency,[7],inactive
same,outcome,[2],inactive
same,Potency,[8],inactive
same,Potency,[9],inactive
same,outcome,[3],inactive
same,"activity change, negative = inhibition",[1]; at 25.7 µM (top of the series),-0.412% (inactive)
same,"activity change, negative = inhibition",[1]; at 57.5 µM (top of the series),2.09% (inactive)
same,max response,[1]; [11],-7.61% and -6.03%
same,max response,[1]; [12],-6.16% and -3.34%
same,outcome,[4],inactive
same,outcome,[5],inactive
same,Potency,[6],inactive
O=C(O)CCc1nc(-c2ccccc2)c(-c2ccccc2)o1,outcome,[2],inactive
same,outcome,[3],inactive
same,"activity change, negative = inhibition",[1]; at 25.7 µM (top of the series),0.686% (inactive)
same,max response,[1]; [11],0.745%
same,max response,[1]; [12],2.18%
same,outcome,[4],inactive
same,outcome,[5],inactive
CCCNC(=O)NS(=O)(=O)c1ccc(Cl)cc1,Potency,[7],inactive
same,outcome,[2],inactive
same,Potency,[8],inactive
same,Potency,[9],inactive
same,outcome,[3],inactive
same,"activity change, negative = inhibition",[1]; at 25.7 µM (top of the series),-1.71% (inactive)
same,max response,[1]; [11],8.45%
same,max response,[1]; [12],7.5%
same,outcome,[4],inactive
same,outcome,[5],inactive
same,Potency,[6],inactive
COc1ccc2c3c1OC1C[C@@H](O)C=C[C@@]31CCN(C)C2 (stereo partly specified),"activity change, negative = inhibition",[1]; at 25.7 µM (top of the series),-1.59% (inactive)
same,"activity change, negative = inhibition",[1]; at 57.5 µM (top of the series),-3.75% (inactive)
same,max response,[1]; [11],1.47% and -27.6%
same,max response,[1]; [12],-1.31% and -11.1%
COc1ccc(-c2coc3cc(O)cc(O)c3c2=O)cc1,"activity change, negative = inhibition",[1]; at 57.5 µM (top of the series),4.62% (inactive) and -2.47% (inactive)
same,max response,[1]; [11],-4.41% and 15.8%
same,max response,[1]; [12],0.883% and 14.1%
COc1cccc(-c2cc(=O)c3ccccc3o2)c1N,outcome,[2],inactive
same,outcome,[3],inactive
same,"activity change, negative = inhibition",[1]; at 57.5 µM (top of the series),1.98% (inactive)
same,max response,[1]; [11],13.8%
same,max response,[1]; [12],15.5%
same,outcome,[4],inactive
same,outcome,[5],inactive
O=c1c(O)c(-c2ccc(O)cc2)oc2cc(O)cc(O)c12,Potency,[7],inactive
same,Potency,[8],inactive
same,Potency,[9],inactive
same,"activity change, negative = inhibition",[1]; at 25.7 µM (top of the series),-1.01% (inactive)
same,"activity change, negative = inhibition",[1]; at 57.5 µM (top of the series),9.57% (inactive)
same,max response,[1]; [11],-23.1% and 1.49%
same,max response,[1]; [12],-23.3% and 13.5%
CCN(CC)CCOC(=O)c1ccc(N)cc1,outcome,[2],inactive
same,outcome,[3],inactive
same,"activity change, negative = inhibition",[1]; at 25.7 µM (top of the series),-0.292% (inactive)
same,"activity change, negative = inhibition",[1]; at 57.5 µM (top of the series),1.41% (inactive)
same,max response,[1]; [11],4.92% and -22.1%
same,max response,[1]; [12],5.47% and -19.5%
same,outcome,[4],inactive
same,Potency,[6],inactive
